Where two headings read alike, the source gives them in different places.
What was measured:
TAOK1 = conditions: concentration: 1 μM, replicates: in singlicate; n = 1
TAOK2 = conditions: concentration: 1 μM, replicates: in singlicate; n = 1
TAOK3 = conditions: concentration: 1 μM, replicates: in singlicate; n = 1
TBK1 = conditions: concentration: 1 μM, replicates: in singlicate; n = 1
TEC = conditions: concentration: 1 μM, replicates: in singlicate; n = 1
TESK1 = conditions: concentration: 1 μM, replicates: in singlicate; n = 1
TGFBR1 = conditions: n = 1
TGFBR2 = conditions: concentration: 1 μM, replicates: in singlicate; n = 1
TIE1 = conditions: concentration: 1 μM, replicates: in singlicate; n = 1
TIE2 = tested on: T1, TIE2; conditions: concentration: 1 μM, replicates: in singlicate; n = 1
T1 construct: gene TEK

TLK1 = conditions: concentration: 1 μM, replicates: in singlicate; n = 1
TLK2 = conditions: concentration: 1 μM, replicates: in singlicate; n = 1
TNIK = conditions: concentration: 1 μM, replicates: in singlicate; n = 1
TNK1 = conditions: concentration: 1 μM, replicates: in singlicate; n = 1
TNK2 = conditions: concentration: 1 μM, replicates: in singlicate; n = 1
TNNI3K = conditions: concentration: 1 μM, replicates: in singlicate; n = 1
TRKA = tested on: T2, TRKA; conditions: concentration: 1 μM, replicates: in singlicate; n = 1
T2 construct: gene NTRK1

TRKB = conditions: concentration: 1 μM, replicates: in singlicate; n = 1
TRKC = tested on: T3, TRKC; conditions: concentration: 1 μM, replicates: in singlicate; n = 1
T3 construct: gene NTRK3

TRPM6 = conditions: concentration: 1 μM, replicates: in singlicate; n = 1
[1] = concentration: 1 μM, replicates: in singlicate
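Further: KINOMEscan kinase panel screen.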

Cn1cncc1C(=O)NC1CCN(c2ccnc(Nc3ccc(F)cc3)n2)C1 (centres unmarked) [GSK1379717]
%Inh (TAOK1): 0% | %Inh (TAOK2): 0% | %Inh (TAOK3): 0% | %Inh (TBK1): 9% | %Inh (TEC): 4% | %Inh (TESK1): 98.9% | %Inh (TGFBR1; [1]): 26% | %Inh (TGFBR2): 0% | %Inh (TIE1): 0% | %Inh (TIE2): 0% | %Inh (TLK1): 18% | %Inh (TLK2): 0% | %Inh (TNIK): 0% | %Inh (TNK1): 0% | %Inh (TNK2): 10% | %Inh (TNNI3K): 0% | %Inh (TRKA): 0% | %Inh (TRKB): 17% | %Inh (TRKC): 48% | %Inh (TRPM6): 31%

CCn1c(-c2ccccc2)nc2cnccc21 [SB-733416]
%Inh (TAOK1): 0% | %Inh (TAOK2): 0% | %Inh (TAOK3): 1% | %Inh (TBK1): 0% | %Inh (TEC): 0% | %Inh (TESK1): 9% | %Inh (TGFBR1; [1]): 0% | %Inh (TGFBR2): 8% | %Inh (TIE1): 0% | %Inh (TIE2): 0% | %Inh (TLK1): 0% | %Inh (TLK2): 0% | %Inh (TNIK): 0% | %Inh (TNK1): 31% | %Inh (TNK2): 17% | %Inh (TNNI3K): 16% | %Inh (TRKA): 0% | %Inh (TRKB): 0% | %Inh (TRKC): 25% | %Inh (TRPM6): 0%

Cc1nccc(-c2c(-c3ccc(F)cc3)ncn2CCCN2CCOCC2)n1.Cl [SB-282975]
%Inh (TAOK1): 4% | %Inh (TAOK2): 12% | %Inh (TAOK3): 0% | %Inh (TBK1): 16% | %Inh (TEC): 15% | %Inh (TESK1): 37% | %Inh (TGFBR1; [1]): 1% | %Inh (TGFBR2): 0% | %Inh (TIE1): 0% | %Inh (TIE2): 99.9% | %Inh (TLK1): 0% | %Inh (TLK2): 0% | %Inh (TNIK): 0% | %Inh (TNK1): 37% | %Inh (TNK2): 26% | %Inh (TNNI3K): 0% | %Inh (TRKA): 0% | %Inh (TRKB): 0% | %Inh (TRKC): 16% | %Inh (TRPM6): 0%

FC(F)(F)c1ccccc1-c1cc(-c2c[nH]nc2-c2ccccn2)ccn1 [GW679396]
%Inh (TAOK1): 0% | %Inh (TAOK2): 0% | %Inh (TAOK3): 0% | %Inh (TBK1): 18% | %Inh (TEC): 1% | %Inh (TESK1): 14% | %Inh (TGFBR1; 1 µM): 0% | %Inh (TGFBR2): 10% | %Inh (TIE1): 0% | %Inh (TIE2): 7% | %Inh (TLK1): 0% | %Inh (TLK2): 0% | %Inh (TNIK): 18% | %Inh (TNK1): 1% | %Inh (TNK2): 0% | %Inh (TNNI3K): 0% | %Inh (TRKA): 39% | %Inh (TRKB): 0% | %Inh (TRKC): 0% | %Inh (TRPM6): 3%

CC[C@@H]1CO[C@H](C(=O)Nc2ccccc2)CN1c1cc(-c2ccc3c(N)n[nH]c3c2)nc(NC)n1 [GSK2376236]
%Inh (TAOK1): 0% | %Inh (TAOK2): 1% | %Inh (TAOK3): 0% | %Inh (TBK1): 31% | %Inh (TEC): 0% | %Inh (TESK1): 0% | %Inh (TGFBR1; [1]): 9% | %Inh (TGFBR2): 0% | %Inh (TIE1): 4% | %Inh (TIE2): 0% | %Inh (TLK1): 21% | %Inh (TLK2): 0% | %Inh (TNIK): 0% | %Inh (TNK1): 4% | %Inh (TNK2): 0% | %Inh (TNNI3K): 17% | %Inh (TRKA): 9% | %Inh (TRKB): 0% | %Inh (TRKC): 0% | %Inh (TRPM6): 35%

Fc1ccc(-c2nc[nH]c2-c2ccncc2)cc1 [SB-217360]
%Inh (TAOK1): 0% | %Inh (TAOK2): 40% | %Inh (TAOK3): 7% | %Inh (TBK1): 48% | %Inh (TEC): 0% | %Inh (TESK1): 0% | %Inh (TGFBR1; [1]): 37% | %Inh (TGFBR2): 53% | %Inh (TIE1): 0% | %Inh (TIE2): 3% | %Inh (TLK1): 0% | %Inh (TLK2): 0% | %Inh (TNIK): 51% | %Inh (TNK1): 0% | %Inh (TNK2): 0% | %Inh (TNNI3K): 0% | %Inh (TRKA): 0% | %Inh (TRKB): 0% | %Inh (TRKC): 4% | %Inh (TRPM6): 6%

CNc1nc(-c2ccc3c(N)n[nH]c3c2)cc(N2C[C@@H](C(=O)NC3CCCCC3)OC[C@H]2C)n1 [GSK2375584]
%Inh (TAOK1): 0% | %Inh (TAOK2): 1% | %Inh (TAOK3): 0% | %Inh (TBK1): 28% | %Inh (TEC): 12% | %Inh (TESK1): 11% | %Inh (TGFBR1; [1]): 20% | %Inh (TGFBR2): 0% | %Inh (TIE1): 2% | %Inh (TIE2): 0% | %Inh (TLK1): 17% | %Inh (TLK2): 5% | %Inh (TNIK): 8% | %Inh (TNK1): 13% | %Inh (TNK2): 17% | %Inh (TNNI3K): 2% | %Inh (TRKA): 11% | %Inh (TRKB): 0% | %Inh (TRKC): 0% | %Inh (TRPM6): 0%

From publication PMC5540273 (PLoS ONE, 2017)
